# Measurements from PubChem BioAssay AID2533 (National Center for Advancing Translational Sciences (NCATS), 2010).
# Records with an inconclusive call do not appear. Unmarked numbers belong to inactive results. Active and inactive are the calls of the source. Calls come from the whole dose curve; as a rule, active = well fitted activation curve with a large enough effect; inconclusive = small, poorly fitted or top-dose-only effect; inactive = flat fitted curve, though single readings scatter.
# Molecular target: Pyruvate kinase PKM (Homo sapiens) (UniProt P14618)
# Assay: Confirmation Concentration-Response Assay for Activators of Human Muscle isoform 2 Pyruvate Kinase: for Probe SAR; note: nearly all actives have a fitted effect of over 60% in size; for activity change, positive = activation: % of control where 0% means no effect
# Settings: purified PKM2, ATP generation, Kinase-Glo luminescence; series mostly up to 57.5 µM; activity change, positive = activation: at the top concentration
# In short: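 ATP generation was detected by luciferase-coupled luminescence (Kinase-Glo). The reaction ran for 1 hour at room temperature with 0.1 mM ADP, 0.5 mM PEP and 0.1 nM purified hPK-M2 in 50 mM imidazole, pH 7.2, with 7 mM MgCl2. The enzyme was set at intermediate activity so activators could be detected.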
# Potency is the fitted concentration of half-maximal effect.
# Chain of Pyruvate kinase PKM (Homo sapiens) (P14618 whole entry, looked up, canonical isoform): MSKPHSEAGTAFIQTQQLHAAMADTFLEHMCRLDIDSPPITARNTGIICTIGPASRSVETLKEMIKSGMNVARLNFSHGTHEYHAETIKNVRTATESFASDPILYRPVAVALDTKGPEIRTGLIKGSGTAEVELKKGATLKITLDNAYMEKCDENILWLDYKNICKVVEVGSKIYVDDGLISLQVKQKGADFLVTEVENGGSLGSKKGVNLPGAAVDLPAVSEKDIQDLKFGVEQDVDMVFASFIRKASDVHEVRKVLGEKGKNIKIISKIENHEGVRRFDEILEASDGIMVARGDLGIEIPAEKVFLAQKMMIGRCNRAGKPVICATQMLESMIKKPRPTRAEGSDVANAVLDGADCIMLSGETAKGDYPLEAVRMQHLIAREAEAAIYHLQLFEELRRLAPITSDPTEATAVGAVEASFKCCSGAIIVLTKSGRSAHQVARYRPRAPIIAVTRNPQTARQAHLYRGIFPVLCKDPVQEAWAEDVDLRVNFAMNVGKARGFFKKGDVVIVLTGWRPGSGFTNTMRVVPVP
Compound,Potency,"activity change, positive = activation"
CSc1cc2c(s1)c1cnn(Cc3cccc(O)c3)c(=O)c1n2C,41.1 nM (active),–
O=S1(=O)N=C(OCc2ccccc2)c2ccccc21,–,-0.444%
Cc1ccc(-c2nc3cnccn3c2Nc2ccc(C(C)C)cc2)o1,–,24.6%
O=C1c2ccccc2C(=O)N1c1cccc(=O)[nH]1,–,-0.118%
CC(=O)Nc1ccc(S(=O)(=O)N2CCN(S(=O)(=O)c3ccc4c(c3)OCCO4)CC2)cc1,1630 nM (active),–
O=S1(=O)N=C(Oc2ccc(C(F)(F)F)cc2)c2ccccc21,–,5.27%
COc1cc(F)c(S(=O)(=O)N2CCN(S(=O)(=O)c3ccc(NC(C)=O)cc3)CC2)c(F)c1,13000 nM (active),–
COc1cc(F)c(S(=O)(=O)N2CCN(S(=O)(=O)c3cccc(NC(C)=O)c3)CC2)c(F)c1,3260 nM (active),–
O=C1c2ccccc2C(=O)N1c1ccc2ccccc2n1,–,3.11%
Cn1c2cc(S(C)=O)sc2c2cnn(Cc3cccc(O)c3)c(=O)c21 (configuration not stated),130 nM (active),–
Cc1ccc(-c2nc3ccccn3c2Nc2ccccc2C)o1,–,29.2%
Cc1ccccc1NS(=O)(=O)c1ccc2c(c1)CCC(=O)N2,11600 nM (active),–
Cc1ccc(Nc2c(-c3ccc(C)o3)nc3cccc(C)n23)cc1,–,22.8%
O=C1CCc2cc(S(=O)(=O)Nc3ccccc3-c3ccccc3)ccc2N1,–,16.8%
COc1cccc(Cn2ncc3c4sc(S(C)=O)cc4n(C)c3c2=O)c1 (configuration not stated),73 nM (active),–
Cc1ccc2nc(-c3cccs3)c(Nc3ccccc3)n2c1,–,11.6%
Cc1ccc(C)c(OC2=NS(=O)(=O)c3ccccc32)c1,–,2.92%
O=S1(=O)N=C(Oc2ccccc2F)c2ccccc21,–,12%
Cc1ccc(NS(=O)(=O)c2cc3c(cc2Cl)CCC(=O)N3)cc1C,163 nM (active),–

Compound,Potency,"activity change, positive = activation"
O=S1(=O)N=C(Sc2ccc3c(c2)OCCO3)c2ccccc21,–,-17.2%
O=C1CCc2cc(S(=O)(=O)Nc3cccc(C(F)(F)F)c3)ccc2N1,13000 nM (active),–
Cc1ccc(Nc2c(-c3ccc(C)o3)nc3ccccn23)cc1,–,20.3%
Cc1ccc(Nc2c(-c3ccc(C)s3)nc3ccccn23)cc1,14600 nM (active),–
CC(=O)Nc1cccc(S(=O)(=O)N2CCCN(S(=O)(=O)c3ccc4c(c3)OCCO4)CC2)c1,1300 nM (active),–
O=C1c2ccccc2C(=O)N1c1ccccc1O,–,4.71%
COc1cccc(N2C(=O)c3ccccc3C2=O)n1,–,15.7%
Cc1ccc(-c2nc3ccc(Cl)cn3c2Nc2ccccc2)o1,–,18.9%
COc1cc(F)c(S(=O)(=O)N2CCCN(S(=O)(=O)c3ccc(N)cc3)CC2)c(F)c1,1300 nM (active),–
Cc1ccc(Nc2c(-c3ccsc3)nc3cccc(C)n23)cc1,–,6.9%
Cc1ccn2c(NCc3ccco3)c(-c3ccccc3)nc2c1,–,-5.8%
CCSC1=NS(=O)(=O)c2ccccc21,–,8.09%
Cc1ccc(NS(=O)(=O)c2ccc3c(c2)oc(=O)n3C)cc1C,10300 nM (active),–
O=C(O)c1ccccc1OC1=NS(=O)(=O)c2ccccc21,–,-3.15%
Nc1ccc(S(=O)(=O)N2CCN(S(=O)(=O)c3c(F)cccc3F)CC2)cc1,919 nM (active),–
O=C1NS(=O)(=O)c2ccccc21,inactive,–
Nc1cccc(S(=O)(=O)N2CCN(S(=O)(=O)c3ccc4c(c3)OCCO4)CC2)c1,91.9 nM (active),–
Cc1ccc(NS(=O)(=O)c2ccc3ccccc3c2)cc1C,41100 nM (active),–
